The values that follow come from PubChem BioAssay (NCI).

Compounds without any hit were thinned out: in the full panel of roughly 83,000, 20% have a hit.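 Values shown are percent growth following 48 h exposure of cells in 96-well plates to a single concentration of compound; below 10 was considered active.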 Values without a mark were called inactive. The source made the active and inactive calls.

The test system of one assay is UACC-62 melanoma. Put plainly: NCI-60 one-dose screen, 48 h (100 = growth as untreated, 0 = no growth, -100 = all killed). The conditions noted are these: 10 µM unless noted.
Take `O=C1Nc2ccc(Br)cc2C1=N/C=c1\[nH]c(=O)/c(=C/c2ccc(Cl)cc2)s1`: the growth is 91.2%. On the same count and under the same terms, for `Nc1c(C(=O)Nc2cccc(C(F)(F)F)c2)sc2nc3c(cc12)CCCCC3` the value was 12.8%. On the same count and under the same terms, as for `COc1cc(/C=C2\C=C(c3ccc(F)cc3)N(Cc3ccccc3)C2=O)cc(OC)c1OC`, the figure is 71.6%.

In the case of `Clc1nc(Cl)c2ncn(C/C=C/Cn3cnc4c(Cl)nc(Cl)nc43)c2n1`, the growth was 79.1%. On the same count and under the same terms, for `NC(C(=O)O)C(O)c1ccc(OCc2ccccc2)c(OCc2ccccc2)c1` (stereo not drawn) the value was 97.8%. As to `Nc1c(C(=O)Nc2ccccc2)sc2nc3c(cc12)CCC3`, the growth is 69.8%.

Turning to `COc1ccc(/C=C/c2cc(N3CCOCC3)c3cc(F)c(F)cc3n2)cc1OC`, the growth is 19.9%. Same read-out and setting: as for `O=[N+]([O-])c1cccc(-c2cc(-c3cc(Br)ccc3O)[nH]n2)c1`, the figure is 15.2%; as for `COC1=CC(c2ccc[nH]2)=N/C1=C\c1[nH]c(C)c(C(=O)CCC(=O)Oc2ccc3c(c2)CCC2C3CC[C@]3(C)[C@@H](O)CC[C@@H]23)c1C` (stereo partly drawn), -41.8% (active); as for `COc1ccc(C2=NN(c3ccc(S(N)(=O)=O)cc3)C(c3cn(-c4ccccc4)nc3-c3ccc(Cl)cc3)C2)cc1` (stereo not drawn), 88.5%. The same measure, in the same setting: as for `COc1cc(CCn2nnc3c(NCCCCO)ncnc32)cc(OC)c1`, the figure is 104%; as for `Clc1ccc(-c2nc(-c3ccco3)cn3ccnc23)cc1`, 88%. As to `O=C(c1ccncc1)N1N=C(c2ccc(Cl)cc2)CC1c1c[nH]c2ccccc12` (stereo not drawn), the growth is 90.5%. Still for that read-out and setting: for `COc1ccc(-c2cn[nH]c2-c2cc(OC)c3c(c2)OCCO3)cc1` the value was 37.6%; for `O=S(=O)(c1ccccc1)n1ccc(-c2ccc3c(c2)CCO3)n1`, 73.1%; for `COC1=CC(c2ccc[nH]2)=N/C1=C\c1[nH]c(C)c(C(=O)CCCCC(=O)NCc2ccccc2)c1C`, 89.4%. In the case of `Nc1c(C(=O)Nc2cccc([N+](=O)[O-])c2)sc2nc3c(cc12)C(O)CCC3` (stereo not drawn), the growth is 47.3%.

On to `COc1cccc(NC(=O)c2sc3nc4c(cc3c2N)CCCC4)c1`, for which the growth is 33.2%.

For the compound `O=C(Nc1cccc(C(F)(F)F)c1)Nc1ccc(OCc2nnc(-c3ccccc3)o2)c(F)c1`, the growth is 41.4%. In the case of `CC(=O)Nc1nc(C(=O)N2N=C(C)/C(=C/c3ccc(Cl)cc3)C2=O)cs1`, the growth is 111%. Same read-out and setting: for `COc1cc(C(=O)OCCCCCCCCCCC[P+](c2ccccc2)(c2ccccc2)c2ccccc2)ccc1O` the value was -16% (active); for `O=C(NCCCN1CCN(CCCNC(=O)C2CCCCC2)CC1)C1CCCCC1`, 98.3%; for `COc1cc2c(cc1OC)C1(C)N(CC2)C(=O)OC1(C)C` (stereo not drawn), 106%. As for `CCCCCc1c(C)[nH]c(/C=c2\[nH]/c(=C3/C=c4ccccc4=N3)cc2OC)c1C`, the growth was -78.9% (active).

Turning to `COc1cc(-c2n[nH]nc2-c2ccc3c(c2)OCCO3)cc(OC)c1OC`, the growth was 27%.

The subject of the next assay is LOX IMVI melanoma. The description is as above. The conditions noted are these: 10 µM unless noted.
For `Clc1ccc([I+]c2ccc(Cl)cc2Cl)c(Cl)c1`, the growth is 10.5%.

For the compound `Cc1ccc(C2=NN(c3ccc(S(N)(=O)=O)cc3)C(c3cn(-c4ccccc4)nc3-c3ccccc3)C2)cc1` (stereo not drawn), the growth was 91.2%. Turning to `N#CC1=C(N)OC2=C(C(=O)CCC2)C1c1ccco1` (stereo not drawn), the growth was 96.4%.

Take `COC1=CC(c2ccc[nH]2)=N/C1=C\c1[nH]c(C)c(C(=O)CCCCC(=O)Oc2ccc3c(c2)CCC2C3CC[C@]3(C)[C@@H](O)CC[C@@H]23)c1C` (stereo partly drawn): the growth was 1.7% (active). Still for that read-out and setting: as for `COc1ccc(NC(=O)CSc2nc3ccccc3c(=O)n2Cc2cc(OC)c(OC)c(OC)c2)cc1`, the figure is 94.5%; as for `Nc1c(C(=O)Nc2c(Cl)cccc2Cl)sc2nc3c(cc12)CCCCC3`, 58.6%; as for `O=C(CN1CCN(c2cc3c(cc2F)c(=O)c(C(=O)O)cn3C2CC2)CC1)Nc1ccc(C(=O)/C=C/c2ccccc2)cc1`, 5.67% (active). The same measure, in the same setting: as for `COc1cc(/C=C/C(=O)c2ccc(NC(=O)CN3CCN(c4cc5c(cc4F)c(=O)c(C(=O)O)cn5C4CC4)CC3)cc2)cc(OC)c1OC`, the figure is -54.7% (active). In the case of `NC(=O)c1c(NC(=O)c2ccc(OCC3CCCO3)cc2)sc2c1CCCC2` (stereo not drawn), the growth is 105%.

With `COc1ccc(/C=C/C(=O)OCC(=O)NNC(=O)c2ccccc2)cc1OC`, the growth is 87.1%.

Turning to `Cc1sc(N=Nc2ccc(N(C)C)cc2)[n+]([O-])c1C`, the growth is 102%. The same measure, in the same setting: for `O=C(/C=C/c1ccccc1)n1c(-c2ccc(Cl)cc2)nc2ccccc21` the value was -82.9% (active). Still for that read-out and setting: as for `COC(=O)[C@H]1[C@H](OC)[C@@H](OC(=O)/C=C/c2ccncc2)CC2CN3CCc4c([nH]c5cc(OC)ccc45)[C@@H]3C[C@@H]21` (stereo partly drawn), the figure is 50.4%; as for `O=C1Nc2ccc(Br)cc2C1=N/C=c1\[nH]c(=O)/c(=C/c2ccc(Cl)cc2)s1`, 103%. Same read-out and setting: for `Nc1c(C(=O)Nc2cccc(C(F)(F)F)c2)sc2nc3c(cc12)CCCCC3` the value was 8.87% (active). Turning to `COc1cc(/C=C2\C=C(c3ccc(F)cc3)N(Cc3ccccc3)C2=O)cc(OC)c1OC`, the growth is 65.3%. Still for that read-out and setting: for `Clc1nc(Cl)c2ncn(C/C=C/Cn3cnc4c(Cl)nc(Cl)nc43)c2n1` the value was 38.8%; for `NC(C(=O)O)C(O)c1ccc(OCc2ccccc2)c(OCc2ccccc2)c1` (stereo not drawn), 99.1%; for `Nc1c(C(=O)Nc2ccccc2)sc2nc3c(cc12)CCC3`, 89.1%. The same measure, in the same setting: for `COc1ccc(/C=C/c2cc(N3CCOCC3)c3cc(F)c(F)cc3n2)cc1OC` the value was 1.22% (active); for `O=[N+]([O-])c1cccc(-c2cc(-c3cc(Br)ccc3O)[nH]n2)c1`, 6.51% (active); for `COC1=CC(c2ccc[nH]2)=N/C1=C\c1[nH]c(C)c(C(=O)CCC(=O)Oc2ccc3c(c2)CCC2C3CC[C@]3(C)[C@@H](O)CC[C@@H]23)c1C` (stereo partly drawn), -81.7% (active). Same read-out and setting: as for `COc1ccc(C2=NN(c3ccc(S(N)(=O)=O)cc3)C(c3cn(-c4ccccc4)nc3-c3ccc(Cl)cc3)C2)cc1` (stereo not drawn), the figure is 87.3%; as for `COc1cc(CCn2nnc3c(NCCCCO)ncnc32)cc(OC)c1`, 102%; as for `Clc1ccc(-c2nc(-c3ccco3)cn3ccnc23)cc1`, 55.2%. Take `O=C(c1ccncc1)N1N=C(c2ccc(Cl)cc2)CC1c1c[nH]c2ccccc12` (stereo not drawn): the growth is 86.9%. Same read-out and setting: as for `COc1ccc(-c2cn[nH]c2-c2cc(OC)c3c(c2)OCCO3)cc1`, the figure is 30.2%; as for `O=S(=O)(c1ccccc1)n1ccc(-c2ccc3c(c2)CCO3)n1`, 85.2%. Consider `COC1=CC(c2ccc[nH]2)=N/C1=C\c1[nH]c(C)c(C(=O)CCCCC(=O)NCc2ccccc2)c1C`, for which the growth was -56.3% (active).

Consider `Nc1c(C(=O)Nc2cccc([N+](=O)[O-])c2)sc2nc3c(cc12)C(O)CCC3` (stereo not drawn), for which the growth was 62.8%. Same read-out and setting: for `COc1cccc(NC(=O)c2sc3nc4c(cc3c2N)CCCC4)c1` the value was 40.5%. Take `O=C(Nc1cccc(C(F)(F)F)c1)Nc1ccc(OCc2nnc(-c3ccccc3)o2)c(F)c1`: the growth was 46.8%. On the same count and under the same terms, for `CC(=O)Nc1nc(C(=O)N2N=C(C)/C(=C/c3ccc(Cl)cc3)C2=O)cs1` the value was 101%; for `COc1cc(C(=O)OCCCCCCCCCCC[P+](c2ccccc2)(c2ccccc2)c2ccccc2)ccc1O`, -97.7% (active); for `O=C(NCCCN1CCN(CCCNC(=O)C2CCCCC2)CC1)C1CCCCC1`, 101%. On the same count and under the same terms, for `COc1cc2c(cc1OC)C1(C)N(CC2)C(=O)OC1(C)C` (stereo not drawn) the value was 96.3%; for `CCCCCc1c(C)[nH]c(/C=c2\[nH]/c(=C3/C=c4ccccc4=N3)cc2OC)c1C`, -85.2% (active); for `COc1cc(-c2n[nH]nc2-c2ccc3c(c2)OCCO3)cc(OC)c1OC`, 15.2%.
